Experimental data published in PubChem BioAssay (NCI).
The panel holds about 79,000 compounds, 15% with a hit somewhere; the sample as a whole holds those more often. Activity calls are given as the source filed them. Rule as the data show it: active = growth inhibition above about 70%; inactive = the rest. Where a SMILES comes first, the peptide text is derived from it. The star is where a group is joined. Cbz = O=C(OCc1ccccc1)*

Test: NCI Yeast Anticancer Drug Screen. Data for the cln2 rad14 strain (AID 165);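 also: 0% = growth equal to vehicle treated cultures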
Conditions: S. cerevisiae cln2 rad14 strain, at 50.0 µM, stronger effect = higher value
Summary of the method: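 Readout is yeast growth inhibition versus vehicle-treated controls, using a strain with cln2 and rad14 alterations exposed to compound.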

Row | SMILES | growth inhibition
1 | COC(=O)C(NC(=O)C(C)NC(=O)C1CCCN1C(=O)CNC(=O)C(CO)NC(=O)C(NC(=O)OCc1ccccc1)C(C)O)C(C)O (configuration not stated) (Cbz-TSGPAT-OMe; configuration not given here) | -10.2% (inactive)
2 | CCCCC(CC)CN(CC(CC)CCCC)C(=O)C(C)OC(=O)C(CC)CCCC (configuration not stated) | -4.3% (inactive)
3 | CCC(=O)Nc1cc([N+](=O)[O-])cc([N+](=O)[O-])c1 | -32.5% (inactive)
4 | C=C(Br)CNCC(=C)Br | 9.65% (inactive)
5 | CN(C)Cc1cc(C(=O)/C=C/c2c(Cl)cccc2Cl)cc(CN(C)C)c1O | -31.2% (inactive)
6 | CC(C)(C)c1ccc(C(=O)N2CCOC23CCCCC3)cc1 | 3.2% (inactive)
7 | O=C(O)c1ccc(C2C3C=CC(C3)C2[N+](=O)[O-])cc1 (configuration not stated) | 5.85% (inactive)
8 | CCC/C=C/c1cc2c(cc1O)CC[C@@H]1[C@@H]2CC[C@]2(C)[C@@H](O)CC[C@@H]12 | 35.4% (inactive)
9 | O=C1c2ccccc2-c2oc(=O)c3ccccc3c21 | -17.2% (inactive)
10 | O=c1[nH]c2cc(Cl)ccc2nc1/C=C(\O)c1cccc2ccccc12 | 17% (inactive)
11 | CC(=O)OC/C=C(\C)CCC=C(C)C | -6.65% (inactive)
12 | CCCCCCCSCC(O)COC(c1ccccc1)(c1ccccc1)c1ccccc1 (configuration not stated) | -20% (inactive)
13 | NC(=O)NNc1ccccc1 | -16.4% (inactive)
14 | Cn1c(=O)c(C(c2ccccc2)c2c(O)c3ccccc3n(C)c2=O)c(O)c2ccccc21 | -34% (inactive)
15 | CCCc1[nH]n(-c2cccc([N+](=O)[O-])c2)c(=O)c1N=Nc1ccc(Cl)cc1 | 20.9% (inactive)
16 | N#CCCN(c1ccc(C=O)cc1)S(=O)(=O)c1ccccc1 | 5.75% (inactive)
17 | O=[N+]([O-])c1c(O)c(O)c2ccccc2c1Nc1ccccc1 | -62.4% (inactive)
18 | COc1ccc(OC)c(CCCCC(N)=O)c1 | 1.4% (inactive)
19 | c1ccc(CCN=C2c3ccccc3-n3cccc32)nc1 | -28.1% (inactive)
20 | CSc1nnc(CCC(=O)Nc2ccc(Cl)cc2Cl)o1 | 10.3% (inactive)
21 | COc1cc(C(=O)Nc2ccc(S(=O)(=O)Nc3nc(C)cc(C)n3)cc2)cc(OC)c1OC | 10.7% (inactive)
22 | COC(=O)C1(CC(=O)CC(=O)CC2(C(=O)OC)NC(=S)NC(=O)C2C#N)NC(=S)NC(=O)C1C#N (configuration not stated) | 4.05% (inactive)

Test: NCI Yeast Anticancer Drug Screen. Data for the bub3 strain (AID 167)
Conditions: S. cerevisiae bub3 mutant strain, at 50.0 µM, stronger effect = higher value
Summary of the method: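 Yeast carrying a defined mutation is treated with each compound, and growth is compared with that of vehicle-exposed cells to give inhibition.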

Row | SMILES | growth inhibition
23 | Cc1ccc(S(=O)(=O)N/N=C/c2oc(-c3ccncc3)c(-c3ccncc3)c2[N+](=O)[O-])cc1 | -11.5% (inactive)
24 | O=C1C=C(Nc2cccnc2)c2ccccc2C1=O | 19.6% (inactive)
25 | COc1ccc(-c2coc3cc(O)cc(O)c3c2=O)cc1 | 58.4% (inactive)
26 | Cn1cc(/C=C/C(=O)c2ccccc2[N+](=O)[O-])c2ccccc21 | 0.6% (inactive)
27 | C=CCOC(C)OCC=C | 13.3% (inactive)
28 | O=c1[nH]nnc2ccccc12 | 17.9% (inactive)
29 | COc1ccc(C)c(C2=CCCCC2)c1 | -2.35% (inactive)
30 | C=CCc1ccc(O)c(OC)c1 | 26.4% (inactive)
31 | O=C1NCC2(CCN(Cc3ccccc3)CC2)N1c1ccccc1 | -13.1% (inactive)
32 | CN(C)c1nc2[nH]ncc2c(=O)[nH]1 | 0.5% (inactive)
33 | Cc1c(-c2ccc3c(c2)COC3)sc(N)c1C#N | 47.8% (inactive)
34 | COc1ccc(NC(=O)CC(=O)N/N=C/c2ccc(N(CCC#N)S(=O)(=O)c3ccccc3)cc2)cc1 | -11.2% (inactive)
35 | CC12CC(=O)C3C(CCC4=CC(=O)CCC43C)C1CC=C2CC(=O)O (configuration not stated) | -5.15% (inactive)
36 | COc1ccc(C2S/C(=C\c3cccc(O)c3)C(=O)N2NC(=O)Cc2ccccc2)cc1 (configuration not stated) | -1.2% (inactive)
37 | CCS(=O)(=O)OCCOC | -14.8% (inactive)
38 | O=C1C=C/C(=N/c2ccc(O)o2)c2ccccc21 | 17.8% (inactive)
39 | CCCN1CCc2c([nH]c3cc(OC)ccc23)C1C (configuration not stated) | 7.35% (inactive)
40 | CC(C)=NC(C(=O)O)C(C)(C)S (configuration not stated) | -62% (inactive)
41 | COC(=O)C(NC(=O)C(C)NC(=O)C1CCCN1C(=O)CNC(=O)C(CO)NC(=O)C(NC(=O)OCc1ccccc1)C(C)O)C(C)O (configuration not stated) (Cbz-TSGPAT-OMe; configuration not given here) | -7.8% (inactive)
42 | CCCCC(CC)CN(CC(CC)CCCC)C(=O)C(C)OC(=O)C(CC)CCCC (configuration not stated) | 14.8% (inactive)

Row | SMILES | growth inhibition
43 | CCC(=O)Nc1cc([N+](=O)[O-])cc([N+](=O)[O-])c1 | -36.9% (inactive)
44 | C=C(Br)CNCC(=C)Br | 18.2% (inactive)
45 | CN(C)Cc1cc(C(=O)/C=C/c2c(Cl)cccc2Cl)cc(CN(C)C)c1O | -0.75% (inactive)
46 | CC(C)(C)c1ccc(C(=O)N2CCOC23CCCCC3)cc1 | 17.1% (inactive)
47 | O=C(O)c1ccc(C2C3C=CC(C3)C2[N+](=O)[O-])cc1 (configuration not stated) | -12.5% (inactive)
48 | CCC/C=C/c1cc2c(cc1O)CC[C@@H]1[C@@H]2CC[C@]2(C)[C@@H](O)CC[C@@H]12 | 41.3% (inactive)
49 | O=C1c2ccccc2-c2oc(=O)c3ccccc3c21 | 2.2% (inactive)
50 | O=c1[nH]c2cc(Cl)ccc2nc1/C=C(\O)c1cccc2ccccc12 | 15.1% (inactive)
51 | CC(=O)OC/C=C(\C)CCC=C(C)C | -0.55% (inactive)
52 | CCCCCCCSCC(O)COC(c1ccccc1)(c1ccccc1)c1ccccc1 (configuration not stated) | -21.5% (inactive)
53 | NC(=O)NNc1ccccc1 | -7.2% (inactive)
54 | Cn1c(=O)c(C(c2ccccc2)c2c(O)c3ccccc3n(C)c2=O)c(O)c2ccccc21 | 2.8% (inactive)
55 | CCCc1[nH]n(-c2cccc([N+](=O)[O-])c2)c(=O)c1N=Nc1ccc(Cl)cc1 | -2.5% (inactive)
56 | N#CCCN(c1ccc(C=O)cc1)S(=O)(=O)c1ccccc1 | -13.4% (inactive)
57 | O=[N+]([O-])c1c(O)c(O)c2ccccc2c1Nc1ccccc1 | 11.7% (inactive)
58 | COc1ccc(OC)c(CCCCC(N)=O)c1 | 0.5% (inactive)
59 | c1ccc(CCN=C2c3ccccc3-n3cccc32)nc1 | 10.6% (inactive)
60 | CSc1nnc(CCC(=O)Nc2ccc(Cl)cc2Cl)o1 | 14.4% (inactive)
61 | COc1cc(C(=O)Nc2ccc(S(=O)(=O)Nc3nc(C)cc(C)n3)cc2)cc(OC)c1OC | -4.9% (inactive)
62 | COC(=O)C1(CC(=O)CC(=O)CC2(C(=O)OC)NC(=S)NC(=O)C2C#N)NC(=S)NC(=O)C1C#N (configuration not stated) | 5.55% (inactive)
